According to PubChem BioAssay (Tox21):
Where “and” joins values, the source holds several entries; their conditions need not be identical. Identical values can stand only once. Some structures have more than one record in an assay (separate samples or runs), and their calls can disagree. Calls of active or inactive are those of the source. Where a call stands in place of a potency, no number is given. Calls come from the whole dose curve; as a rule, active = well fitted activation curve with a large enough effect in the repeat runs; inconclusive = weak or mixed curves; inactive = flat fitted curve, though single readings scatter.

assay: A CellTox Green Cytotoxicity Assay to monitor cytotoxicity in HEK293 cells - 0 hour (AID 1224869); conditions: CellTox Green fluorescence; series mostly up to 76.8 µM; cytotoxicity: at the top concentration; note: nearly all actives have a fitted effect of over 50% in size
Source text: National Center for Advancing Translational Sciences [NCATS]
NIH Chemical Genomics Center [NCGC]
U.S. Environmental Protection Agency [EPA]
National Institutes of Environmental Health Sciences [NIEHS]
National Toxicology Program [NTP]
Cell-based models are critical for drug discovery. Determining the natural cytotoxic effects resulting from test compounds is an essential research activity. A CellTox Green Cytotoxicity Assay to monitor cytotoxicity in real time of continues cell culture during 40 hours of the compound treatment was used to screen Tox21 10K library compounds in Hek293 cells. CellTox Green Cytotoxicity Assay is a nonlytic, homogeneous, biofluorescent method to measure cytotoxicity in cell culture after experimental manipulation. The assay system uses a proprietary asymmetric cyanine dye that is excluded from viable cells but preferentially stains the dead cell's DNA. […] Viable cells produce no appreciable increases in fluorescence. Therefore, the fluorescence signal produced by the binding interaction with dead cell DNA is proportional to cytotoxicity.
The mixture of Hek293 cell suspension and reagents were dispensed at 600cells/6 ul/well in 1536-well tissue culture treated black solid bottom plates using a Multidrop dispenser. After the assay plates were incubated at a 37 C/5% CO2 incubator for 5 hours, 23 nL of compounds dissolved in DMSO, positive and negative controls was transferred to the assay plate by a pintool work station. The plates were incubated at 37 C for 40 hours. The fluorescence intensity were measured at 0h, 8h, 16h, 24h, 32h and 40h time points using ViewLux plate reader during compound treatment.
Potency is the fitted concentration of half-maximal effect.

SMILES | Potency | cytotoxicity
CCCCCCCCCCCCc1ccccc1O | inactive | 
C=CC(=O)OCCCCCCCC |  | -5.52% (inactive)
CCOC(=O)C(C)C(C)=O (stereo not given) |  | 0.245% (inactive)
Cc1occc(=O)c1OC(=O)C(C)C |  | 0.986% (inactive)
CC(C)(C)c1ccc(O)c(C(C)(C)C)c1 | inactive | 
C=CC(=O)OCCCCCCOC(=O)C=C | inactive | 
CCCNC(C)C(=O)Nc1ccccc1C (stereo not given) |  | -4.23% [at 35.3 µM] (inactive)
CCCCC/C=C/CC1CC(=O)OC1=O (stereo not given) |  | 1.32% (inactive)
COC(=O)[C@H]1[C@H]2C[C@@H]3c4[nH]c5cc(OC)ccc5c4CCN3C[C@H]2C[C@@H](OC(=O)c2cc(OC)c(OC)c(OC)c2)[C@@H]1OC | inactive | 
CN1C(=O)c2ccc([N+](=O)[O-])cc2C1=O |  | -0.691% (inactive)
Nc1nc2ccccc2[nH]1 | inactive | 
CC(=O)O[C@]1(C(C)=O)CC[C@H]2[C@@H]3C[C@H](C)C4=CC(=O)CC[C@]4(C)[C@H]3CC[C@@]21C | inactive | 
O=C(O)c1cc(Cl)cc(Cl)c1 |  | 7.66% (inactive)
CC1=CC(=O)c2ccccc2C1=O | inactive | 
CN(C)c1ccc(C(=C2C=CC(=[N+](C)C)C=C2)c2ccccc2)cc1 | inactive | 
C=CS(=O)(=O)O |  | -0.215% (inactive)
O=C1CC2(CCCC2)CC(=O)N1CCCCN1CCN(c2ncccn2)CC1 | inactive | 
Oc1c(Cl)cc(Cl)cc1Sc1cc(Cl)cc(Cl)c1O | inactive and 27.5 µM (active) | 
CC(=O)N[C@@H](CS)C(=O)O | inactive | 
O=Nc1ccc(Nc2ccccc2)cc1 | inactive | 

SMILES | Potency | cytotoxicity
COC(c1ccccc1)(c1ccccc1)[C@H](Oc1nc(C)cc(C)n1)C(=O)O |  | -16.7% [at 35.3 µM] (inactive)
Cc1ccc(-c2cc(C(F)(F)F)nn2-c2ccc(S(N)(=O)=O)cc2)cc1 | inactive | 
Cc1ccnc2c1NC(=O)c1cccnc1N2C1CC1 | inactive | 
O=C1OC2(c3ccc(O)cc3Oc3cc(O)ccc32)c2ccccc21 | 1.74 µM (active) and 848 nM (active) | 
CC[C@H]1CN2CCc3cc(OC)c(OC)cc3[C@@H]2C[C@@H]1C[C@H]1NCCc2cc(OC)c(OC)cc21 | inactive | 
c1cnc2cc3c(cc2n1)C1CNCC3C1 |  | -0.439% [at 35.3 µM] (inactive)
COc1ccc(Cc2cnc(N)nc2N)cc1OC |  | 0.275% [at 35.3 µM] (inactive)
CCN(CC)C(=O)Nc1ccc(OCC(O)CNC(C)(C)C)c(C(C)=O)c1 (stereo not given) |  | 0.473% [at 35.3 µM] (inactive)
Nc1cc(S(=O)(=O)O)cc2cc(S(=O)(=O)O)cc(O)c12 | inactive | 
CC(COc1ccccc1)N(CCCl)Cc1ccccc1 (stereo not given) | inactive | 
CCC(=O)/C=C/C1C(C)=CCCC1(C)C (stereo not given) | inactive | 
COc1nc(C)nc(Cl)c1NC1=NCCN1 |  | -6.79% [at 35.3 µM] (inactive)
O=C(Nc1ccccc1SSc1ccccc1NC(=O)c1ccccc1)c1ccccc1 | inactive | 
O=C(O)c1cn(-c2ccc(F)cc2)c2cc(N3CCNCC3)c(F)cc2c1=O | inactive | 
N[C@@H]1CONC1=O |  | 1.99% [at 35.3 µM] (inactive)
Oc1c(Cl)cc(Cl)c(Cl)c1Cc1c(O)c(Cl)cc(Cl)c1Cl | inactive | 
COc1ccc(CCN2CCC(Nc3nc4ccccc4n3Cc3ccc(F)cc3)CC2)cc1 | inactive | 
Nc1nc(=S)c2[nH]cnc2[nH]1 | inactive | 
CCC(C)(Oc1ccc(C2(c3ccc(OC(C)(CC)C(=O)O)cc3)CCCCC2)cc1)C(=O)O (stereo not given) |  | -0.313% [at 35.3 µM] (inactive)
CC(N)=O |  | 6.28% [at 200 µM] (inactive)
